# According to PMC5540273 (PLoS ONE, 2017):
# Where two headings read alike, the source gives them in different places.
# Columns and labels:
# FLT3 = details: concentration: 1 μM, replicates: in singlicate; n = 1
# FLT4 = details: concentration: 1 μM, replicates: in singlicate; n = 1
# FRK = details: concentration: 1 μM, replicates: in singlicate; n = 1
# FYN = details: concentration: 1 μM, replicates: in singlicate; n = 1
# GAK = details: concentration: 1 μM, replicates: in singlicate; n = 1
# GCN2(Kin.Dom.2,S808G) = tested on: T1, GCN2(Kin.Dom.2,S808G); details: concentration: 1 μM, replicates: in singlicate; n = 1
# T1 construct: gene EIF2AK4
# GRK1 = details: concentration: 1 μM, replicates: in singlicate; n = 1
# GRK2 = tested on: T2, GRK2; details: concentration: 1 μM, replicates: in singlicate; n = 1
# T2 construct: gene ADRBK1
# GRK3 = tested on: T3, GRK3; details: concentration: 1 μM, replicates: in singlicate; n = 1
# T3 construct: gene ADRBK2
# GRK4 = details: concentration: 1 μM, replicates: in singlicate; n = 1
# GRK7 = details: concentration: 1 μM, replicates: in singlicate; n = 1
# GSK3A = details: concentration: 1 μM, replicates: in singlicate; n = 1
# GSK3B = details: n = 1
# HASPIN = tested on: T4, HASPIN; details: concentration: 1 μM, replicates: in singlicate; n = 1
# T4 construct: gene GSG2
# HCK = details: concentration: 1 μM, replicates: in singlicate; n = 1
# HIPK1 = details: concentration: 1 μM, replicates: in singlicate; n = 1
# HIPK2 = details: concentration: 1 μM, replicates: in singlicate; n = 1
# HIPK3 = details: concentration: 1 μM, replicates: in singlicate; n = 1
# HIPK4 = details: concentration: 1 μM, replicates: in singlicate; n = 1
# HPK1 = details: concentration: 1 μM, replicates: in singlicate; n = 1
# [1] = concentration: 1 μM, replicates: in singlicate
# 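Further: KINOMEscan kinase panel screen.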
smiles,measurement,setting,value
Cc1ccc(-c2cc(-c3c[nH]nc3-c3ccccn3)ccn2)cc1 [GW684088],%Inh,FLT3,0%
same,%Inh,FLT4,0%
same,%Inh,FRK,4%
same,%Inh,FYN,0%
same,%Inh,GAK,80%
same,%Inh,"GCN2(Kin.Dom.2,S808G)",0%
same,%Inh,GRK1,8%
same,%Inh,GRK2,0%
same,%Inh,GRK3,74%
same,%Inh,GRK4,0%
same,%Inh,GRK7,0%
same,%Inh,GSK3A,22%
same,%Inh,GSK3B; [1],2%
same,%Inh,HASPIN,35%
same,%Inh,HCK,0%
same,%Inh,HIPK1,7%
same,%Inh,HIPK2,0%
same,%Inh,HIPK3,1%
same,%Inh,HIPK4,0%
same,%Inh,HPK1,24%
O=c1cc(N2CCOCC2)nc2n(Cc3cccc(Cl)c3Cl)ccn12 [GSK2286295],%Inh,FLT3,0%
same,%Inh,FLT4,3%
same,%Inh,FRK,0%
same,%Inh,FYN,47%
same,%Inh,GAK,6%
same,%Inh,"GCN2(Kin.Dom.2,S808G)",0%
same,%Inh,GRK1,5%
same,%Inh,GRK2,0%
same,%Inh,GRK3,0%
same,%Inh,GRK4,0%
same,%Inh,GRK7,0%
same,%Inh,GSK3A,8%
same,%Inh,GSK3B; [1],12%
same,%Inh,HASPIN,1%
same,%Inh,HCK,0%
same,%Inh,HIPK1,13%
same,%Inh,HIPK2,0%
same,%Inh,HIPK3,14%
same,%Inh,HIPK4,28%
same,%Inh,HPK1,31%
Cc1ccc(NC(=O)Nc2cccc(Cl)c2)cc1-c1ccc(C(=O)Nc2ccncc2)cc1 [GSK1398468],%Inh,FLT3,1%
same,%Inh,FLT4,18%
same,%Inh,FRK,47%
same,%Inh,FYN,8%
same,%Inh,GAK,5%
same,%Inh,"GCN2(Kin.Dom.2,S808G)",0%
same,%Inh,GRK1,0%
same,%Inh,GRK2,0%
same,%Inh,GRK3,23%
same,%Inh,GRK4,0%
same,%Inh,GRK7,0%
same,%Inh,GSK3A,22%
same,%Inh,GSK3B; [1],4%
same,%Inh,HASPIN,0%
same,%Inh,HCK,0%
same,%Inh,HIPK1,0%
same,%Inh,HIPK2,0%
same,%Inh,HIPK3,3%
same,%Inh,HIPK4,0%
same,%Inh,HPK1,40%
Clc1cc(Cl)cc(Nc2ccnc(Nc3cc(Cl)cc(Cl)c3)n2)c1 [GSK175726],%Inh,FLT3,0%
same,%Inh,FLT4,0%
same,%Inh,FRK,45%
same,%Inh,FYN,8%
same,%Inh,GAK,30%
same,%Inh,"GCN2(Kin.Dom.2,S808G)",0%
same,%Inh,GRK1,100%
same,%Inh,GRK2,0%
same,%Inh,GRK3,7%
same,%Inh,GRK4,0%
same,%Inh,GRK7,0%
same,%Inh,GSK3A,30%
same,%Inh,GSK3B; [1],0%
same,%Inh,HASPIN,0%
same,%Inh,HCK,10%
same,%Inh,HIPK1,32%
same,%Inh,HIPK2,1%
same,%Inh,HIPK3,7%
same,%Inh,HIPK4,0%
same,%Inh,HPK1,38%
Cl.Oc1ccc(-c2nc(-c3ccccc3)[nH]c2-c2ccncc2)cc1 [SB-428218],%Inh,FLT3,0%
same,%Inh,FLT4,0%
same,%Inh,FRK,37%
same,%Inh,FYN,23%
same,%Inh,GAK,36%
same,%Inh,"GCN2(Kin.Dom.2,S808G)",8%
same,%Inh,GRK1,57%
same,%Inh,GRK2,0%
same,%Inh,GRK3,75%
same,%Inh,GRK4,0%
same,%Inh,GRK7,0%
same,%Inh,GSK3A,11%
same,%Inh,GSK3B; [1],0%
same,%Inh,HASPIN,15%
same,%Inh,HCK,0%
same,%Inh,HIPK1,5%
same,%Inh,HIPK2,16%
same,%Inh,HIPK3,1%
same,%Inh,HIPK4,0%
same,%Inh,HPK1,38%
Cc1cccc(-c2nc(Nc3cccc(C(N)=O)c3)c3ccccc3n2)n1 [GW876019],%Inh,FLT3,0%
same,%Inh,FLT4,10%
same,%Inh,FRK,16%
same,%Inh,FYN,0%
same,%Inh,GAK,0%
same,%Inh,"GCN2(Kin.Dom.2,S808G)",0%
same,%Inh,GRK1,14%
same,%Inh,GRK2,0%
same,%Inh,GRK3,0%
same,%Inh,GRK4,0%
same,%Inh,GRK7,9%
same,%Inh,GSK3A,16%
same,%Inh,GSK3B; [1],12%
same,%Inh,HASPIN,14%
same,%Inh,HCK,24%
same,%Inh,HIPK1,44%
same,%Inh,HIPK2,43%
same,%Inh,HIPK3,2%
same,%Inh,HIPK4,0%
same,%Inh,HPK1,36%
Nc1ncnc2[nH]c(-c3ccccc3)nc12 [AH5015],%Inh,FLT3,0%
same,%Inh,FLT4,0%
same,%Inh,FRK,13%
same,%Inh,FYN,39%
same,%Inh,GAK,44%
same,%Inh,"GCN2(Kin.Dom.2,S808G)",27%
same,%Inh,GRK1,0%
same,%Inh,GRK2,0%
same,%Inh,GRK3,49%
same,%Inh,GRK4,0%
same,%Inh,GRK7,0%
same,%Inh,GSK3A,21%
same,%Inh,GSK3B; [1],23%
same,%Inh,HASPIN,59%
same,%Inh,HCK,0%
same,%Inh,HIPK1,19%
same,%Inh,HIPK2,0%
same,%Inh,HIPK3,39%
same,%Inh,HIPK4,21%
same,%Inh,HPK1,39%
COc1ccccc1-c1ccc2c(NC(=O)C3CC3)n[nH]c2n1 [SB-711239],%Inh,FLT3,5%
same,%Inh,FLT4,0%
same,%Inh,FRK,0%
same,%Inh,FYN,5%
same,%Inh,GAK,14%
same,%Inh,"GCN2(Kin.Dom.2,S808G)",10%
same,%Inh,GRK1,13%
same,%Inh,GRK2,0%
same,%Inh,GRK3,0%
same,%Inh,GRK4,28%
same,%Inh,GRK7,0%
same,%Inh,GSK3A,6%
same,%Inh,GSK3B; 1 µM,0%
same,%Inh,HASPIN,41%
same,%Inh,HCK,0%
same,%Inh,HIPK1,0%
same,%Inh,HIPK2,0%
same,%Inh,HIPK3,1%
same,%Inh,HIPK4,0%
same,%Inh,HPK1,41%
COc1cccc(-c2cc(-c3c[nH]nc3-c3ccccn3)ccn2)c1 [GW680338],%Inh,FLT3,0%
same,%Inh,FLT4,83%
same,%Inh,FRK,10%
same,%Inh,FYN,11%
same,%Inh,GAK,75%
same,%Inh,"GCN2(Kin.Dom.2,S808G)",7%
same,%Inh,GRK1,1%
same,%Inh,GRK2,0%
same,%Inh,GRK3,14%
same,%Inh,GRK4,0%
same,%Inh,GRK7,0%
same,%Inh,GSK3A,3%
same,%Inh,GSK3B; [1],8%
same,%Inh,HASPIN,23%
same,%Inh,HCK,0%
same,%Inh,HIPK1,11%
same,%Inh,HIPK2,10%
same,%Inh,HIPK3,22%
same,%Inh,HIPK4,21%
same,%Inh,HPK1,25%
Fc1cc(Cl)ccc1Nc1ccnc2cc(-c3ccc(CN4CCCCC4)o3)ccc12 [GW560116],%Inh,FLT3,0%
same,%Inh,FLT4,0%
same,%Inh,FRK,4%
same,%Inh,FYN,18%
same,%Inh,GAK,35%
same,%Inh,"GCN2(Kin.Dom.2,S808G)",0%
same,%Inh,GRK1,0%
same,%Inh,GRK2,0%
same,%Inh,GRK3,18%
same,%Inh,GRK4,0%
same,%Inh,GRK7,0%
same,%Inh,GSK3A,0%
same,%Inh,GSK3B; [1],0%
same,%Inh,HASPIN,32%
same,%Inh,HCK,0%
same,%Inh,HIPK1,0%
same,%Inh,HIPK2,0%
same,%Inh,HIPK3,1%
same,%Inh,HIPK4,0%
same,%Inh,HPK1,14%
